In the supplement of paper PMC10732440:
± gives the standard deviation of the averaged measurements.

The compounds below were run on Caenorhabditis elegans N2 infected with Nematocida parisii ERTm1 (assay: progeny production relative to DMSO uninfected control; higher = more progeny despite microsporidia infection (inhibition of infection with low host toxicity)). Details: infection time 6 days; 100 µM.
Procedure, shortened: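 Progeny production is reported as a percentage of spore-free vehicle wells and averaged across replicates. It was measured after bleach-synchronised wild-type C. elegans L1 larvae (100 per well) spent 6 days shaking at 21°C in K-medium with E. coli OP50, 15,000 N. parisii spores/μL and compound at 100 μM or 40 μM in 1% DMSO. Counting used Rose Bengal staining, flatbed scanning and WorMachine, and each compound and dose was tested three times.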

Compound	progeny production [%]
Oc1ccc(NCc2ccccc2OCc2ccccc2)cc1	8.25 ± 6.3
Cc1cc(CCCOc2c(C)cc(-c3noc(C(F)(F)F)n3)cc2C)on1	15.4 ± 3.2
O=S(=O)(Nc1cccc2cccnc12)c1ccccc1	12.9 ± 7.2
O=C(CC1Sc2ncnn2C1=O)Nc1ccc(Br)cc1 (centres undefined)	21.6 ± 10
CN(C)c1[nH]c(=O)ncc1F	14.8 ± 7.8
Oc1c(C(Nc2nc3ccccc3s2)c2ccc(OC(F)F)cc2)ccc2cccnc12 (centres undefined)	9.48 ± 12
CCNC(=O)Nc1cn2c(-c3ncc(CC)cn3)cc(-c3cccnc3)cc2n1	6.08 ± 4.7
O=C(NCCN1CCCCC1)c1cccc(C(F)(F)F)c1	18.2 ± 16
Cc1cccc(CC(=O)N[C@H]2CCOC2=O)c1	6.81 ± 3.6
CCCCCCC1c2ccc(O)cc2Oc2cc(O)ccc21	29.9 ± 30
CC(C)(C)c1cc(CCC(=O)N2CCC2)cc(C(C)(C)C)c1O	14.4 ± 8.6
O=C(O)c1ccccc1Sc1ncnc2sc3c(c12)CCC3	25.2 ± 16
C=C(C)n1c(=O)n(Cc2ccccc2C)c2ccccc21	14.5 ± 10
CC(C)c1ccc(COc2cccc(-c3cc([S+](C)[O-])c(C#N)c(=O)[nH]3)c2)cc1 (centres undefined)	21.4 ± 25
CCCc1ccc(-c2cc3cn([C@H]4C[C@H](O)[C@@H](CO)O4)c(=O)nc3o2)cc1	11 ± 5.5
COc1ccc(C)cc1NC(=O)c1ccc(S(=O)(=O)N2CCCCC2)cc1	19.4 ± 16
O=C(Nc1ccc(F)cc1)c1nn(-c2ccccc2)c(=O)cc1Cl	14 ± 9.4
O=c1cc(NCCCN[C@@H]2CCOc3c(Br)cc(Br)cc32)[nH]c2ccsc12	8.91 ± 4
NC(=O)c1[nH]c2ccc(S(N)(=O)=O)cc2c1-c1ccccc1	6.59 ± 2.8
CCCCN1C[C@H](O)[C@@H](O)[C@H](O)[C@H]1CO	13.9 ± 3.7

Compound	progeny production [%]
NC(=O)C(c1ccccc1)(c1ccccc1)[C@H]1CCCN(CCc2ccc3c(c2)CCO3)C1	15.2 ± 18
COc1cc(NC(=O)CN2C(=O)NC(c3ccccc3)(c3ccccc3)C2=O)cc(OC)c1	15.8 ± 11
O=C(NCc1ccc(F)cc1)c1c(O)c2ncccc2[nH]c1=O	16 ± 8.6
CC(=N)N1CC[C@H](SC2=C(C(=O)O)N3C(=O)[C@@H]([C@@H](C)O)[C@H]3C2)C1	11.1 ± 7.9
CN1CCN(Cc2ccc(-c3cnc4[nH]cc(-c5ccc6[nH]ccc6c5)c4c3)cc2)CC1	14.6 ± 5.6
CC(C)n1cnc2c(NCc3ccccc3)nc(NCc3ccccc3)nc21	12.1 ± 7.2
N=C(N)c1ccc(COc2ccc(Cl)cc2)cc1	7.24 ± 6.1
N[C@@H]1CN(c2c(F)cc3c(=O)c(C(=O)O)cn([C@@H]4C[C@@H]4F)c3c2Cl)CC12CC2	13.4 ± 6.8
CO[C@@]1(NC(=O)Cc2cccs2)C(=O)N2C(C(=O)O)=C(COC(N)=O)CS[C@@H]21	7.7 ± 7.8
Cc1cccc(C)c1C(=O)Nc1nc(-c2ccccn2)cc2ccccc12	6.64 ± 4.7
C[C@H]1COc2c(N3CCN(C)CC3)c(F)cc3c(=O)c(C(=O)O)cn1c23	12.8 ± 9.1
C[C@@H]1O[C@@H]1P(=O)(O)O	15.3 ± 13
[N-]=[N+]=N[C@H]1C[C@H](n2ccc(=O)[nH]c2=O)O[C@@H]1CO	11.5 ± 5.3
O=C(Nc1[nH]c(=O)ncc1F)c1ccccc1	23.8 ± 20
COc1cc2c(O)c3c(c(-c4ccc5c(c4)OCO5)c2cc1OC)C(=O)OC3	3.64 ± 3.2
COc1ccc2c(c1)cc(CNC(=O)c1cc3ccccc3o1)n2CC(=O)O	17.7 ± 17
COc1cc(NS(=O)(=O)c2ccc(C)cc2)c2ncccc2c1	10.3 ± 3.9
COc1c(F)c(F)cc2c(=O)c(C(=O)O)cn(C3CC3)c12	12.9 ± 4.6
NNC(=O)c1ccncc1	14.7 ± 5.8
